Shiga toxin inh = A qHTS for Small Molecule Inhibitors of Shiga Toxin. Vero cells, Shiga toxin protein synthesis inhibition reporter. inhibition, % at 38.7 µM. actives 9.2% (n = 290,000). AID 2315, 2010; in the data active = inhibition mostly above about 28%, no sharp cut-off; inactive = mostly below about 43%; note: 0% is about no effect
AMA1 RON2 block = qHTS for Inhibitors of AMA1-RON; Towards Development of Antimalarial Drug Lead: Primary Screen. AlphaScreen AMA1-biotinylated RON2 peptide binding. actives 0.2% (n = 360,000). Plasmodium falciparum AMA1 (3D7) - RON2 peptide interaction. Potency, µM (series often up to 58.2 µM), for inactives: at the highest dose activity change, negative = inhibition, usual class: inhibitors. AID 720542, 2013; active = well fitted inhibition curve with a large enough effect; inconclusive = small, poorly fitted or top-dose-only effect; inactive = no such curve, though single readings can be large or run the other way;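 note: potency is the fitted concentration of half-maximal effect; 0% = vehicle wells and -100% = peptide control; nearly all actives have a fitted effect of over 45% in size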
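AMA1 (3D7) with his tag at 25 nM final met compounds first, then biotinylated RON2 peptide at 25 nM; detection used donor plus acceptor beads, 10 µg/mL apiece, read by AlphaScreen after 30 min at room temperature.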
Marburg entry inh = qHTS for inhibitors of binding or entry into cells for Marburg Virus; Marburg virus pseudotyped entry inhibition, cell reporter; Potency, µM (top dose mostly 37.8 µM), for inactives: at the top dose activity change, negative = inhibition, actives largely listed as inhibitors; actives 1.8% (n = 300,000); AID 540276, 2011; calls by dose curve; tested in HEK293 cells; note: potency is the fitted concentration of half-maximal effect; % is set by controls: 0 for no effect and ±100 for the full control effect
LASV entry inh = qHTS for Inhibitors of binding or entry into cells for Lassa Virus | Lassa virus pseudotype entry inhibition, cell reporter | Potency, µM (top dose mostly 37.9 µM), without a hit: top-dose activity change, negative = inhibition, usual class: inhibitors | actives 1.2% (n = 300,000) | AID 540256, 2011; calls by dose curve; tested in HEK293 cells; note: potency is the fitted concentration of half-maximal effect; % is set by controls: 0 for no effect and ±100 for the full control effect; nearly all actives have a fitted effect of over 50% in size
Cycloheximide cs = Cycloheximide Counterscreen for Small Molecule Inhibitors of Shiga Toxin. cell reporter, cycloheximide protein synthesis inhibition counterscreen. max response, %. actives 12% (n = 300,000). AID 2314, 2010; in the data active = max response mostly above about 13%, no sharp cut-off; inactive = mostly below about 14%; note: read at 38.3 µM for the half of the compounds with a filed dose; 0% is about no effect
* hit, by the source's call; ? = inconclusive; / = no result given; + = active, no number; [ ] = another dose, or the depositor's remark. This is one part of a sample in which hits are shown more often than they occur.

SMILES	Shiga toxin inh	AMA1 RON2 block	Marburg entry inh	LASV entry inh	Cycloheximide cs
O=S(=O)(/C=C/c1ccccc1)N1CCOCC1	-2.9	1.7%	/	/	-1.2
Cc1ccc(-n2c(SCC(=O)Nc3ccc4c(c3)OCO4)nc3c([nH]c4ccccc43)c2=O)cc1	/	/	/	-22.0%[46.1 µM]	/
Cc1ccc2c(C)c(C(=O)N(C)C(C)c3ccon3)oc2c1C (stereo not given)	83.0*	0.5%	?	-26.6%	59.3*
CSC1=NSC2=NC(=O)/C(=C/c3coc4ccccc4c3=O)C(=N)N12	47.5*	10.1%	?	15.0%	17.4
COc1ccc(-c2cc(-c3ccccc3)c(C#N)c(S(C)(=O)=O)n2)cc1	-8.0	7.0%	?	?	-1.8
CNC(=O)c1sc(-c2cccs2)nc1C	33.9	-6.6%	7.1%[46.1 µM]	3.8%	35.9*
COc1ccccc1C1CCN(Cc2ccc(Cl)c(Cl)c2)CC1	2.3	-23.4%	?	?	-1.3
C/C(=N/NC(=O)c1ccc(Br)o1)C(C)C	79.3*	27.2%	?	?	30.5*
Cc1ccc(SCc2cc(=O)n(C)[nH]2)cc1	55.2*	40.2%	/	/	7.9
Cc1nn(-c2ccccn2)c2nc(-c3cccs3)cc(C(=O)NCc3ccco3)c12	39.4	54.5%	-23.0%	0.0%	19.0*
COCCN1Cc2cccc(C(=O)Nc3ccc(-c4nc5ccccc5[nH]4)cc3)c2C1=O	11.7	-4.9%	?	1.0%	11.5*
Cc1ccc(S(=O)(=O)N2CCOCC2)cc1C(=O)OCC(=O)Nc1ccc2[nH]c(=O)[nH]c2c1	/	-0.9%	?	4.4%	/
CCCn1c(SC(C)C(=O)NCC2CCCO2)nc2sc(CC)cc2c1=O (stereo not given)	4.3	-1.1%	-4.7%	-11.9%	-2.7
CC(=O)N(C)c1ccc(OCC(O)Cn2c(C)nc3ccccc32)cc1 (stereo not given)	-8.9	-4.5%	?	?	-5.4
C=CCc1ccc(OCCCOc2ccc(C(=O)O)cc2)c(OC)c1	44.9	0.3%	3.0%[46.1 µM]	-6.5%	16.4
CC(C)n1cc(/C=N/Nc2ccc(C(=O)O)cc2)c2ccccc21	53.8*	-18.8%	4.8%[46.1 µM]	-22.8%[46.1 µM]	58.4*
CCOC(=O)c1c(C)sc(-c2c(-c3ccc4c(c3)OCCO4)[nH]c3c2c(=O)[nH]c(=O)n3C)c1O	/	/	-29.6%[46.1 µM]	?	/
COc1ccc2c(c1)c1c(c(=O)n(-c3ccc(C)cc3)c(=O)n1CC(=O)Nc1cc(C)ccc1C)n2C	/	/	/	8.0%[46.1 µM]	/
Fc1ccccc1CSc1nc2ncc(Br)cc2[nH]1	27.2	7.5%	0.0%	?	22.3*
Cc1ccc(-c2nnc(SCC(=O)N3CCCC3)o2)cc1	56.4	3.2%	11.4%	?	17.0*
O=C(N/N=C\c1c(O)ccc2ccccc12)c1ccc(O)cc1	12.3	126.2%	/	/	1.8
CCOC(=O)C(C#N)(Cc1ccc2ccccc2n1)Cc1ccc2ccccc2n1	/	-11.5%	?	-20.0%[46.1 µM]	/
CN(Cc1ccccc1)C(=O)C(=O)c1c[nH]c2ccccc12	/	-6.5%	/	/	/
O=C(Cc1ccccc1)N(Cc1cccnc1)c1nc2ccc(F)cc2s1	/	/	/	-12.3%[46.1 µM]	/
CCOC(=O)Cc1cc(C(=O)Nc2ccc(Br)cc2)sc1-c1ccc(C)cc1	/	/	-18.9%[46.1 µM]	?	/
SMILES	Shiga toxin inh	AMA1 RON2 block	Marburg entry inh	LASV entry inh	Cycloheximide cs
CCN(CC)S(=O)(=O)c1cccc(C(=O)N[C@H](C(=O)OCC(N)=O)C(C)C)c1	-13.2	-4.3%	-4.7%	2.5%	-1.8
CC(C)Oc1cccc(C(=O)C2CCCN(Cc3cccn3-c3ccccn3)C2)c1 (stereo not given)	-11.8	-8.7%	?	11.2µM*	-6.7
O=C(Oc1ccccc1)N1CCOCC1	-10.8	3.2%	?	?	-2.6
NC(=O)CC(NC(=O)Cc1cccc2ccccc12)c1ccc(NCCc2ccccc2F)c([N+](=O)[O-])c1 (stereo not given)	-5.1	-1.6%	/	/	1.5
C#CCn1c(CCNC(=O)c2ccco2)nc2ccccc21	18.7	33.4%	/	/	-1.3
O=C1NC(=O)[C@]2(Cc3ccccc3N3CCN(c4ccccc4)CC32)C(=O)N1Cc1ccccc1 (stereo not given in full)	54.3*	-20.0%	5.7%	17.8%	30.1*
O=C1CCC(C(=O)N2CCCCO2)CN1Cc1ccc(Cl)cc1 (stereo not given)	36.9	-3.4%	0.1%	-0.7%	11.9
COc1ccc(C2=Nn3c(nnc3-c3cccc(OC)c3)SC2)cc1	-1.2	/	/	/	-9.4
CCCn1c(N)c(C(=O)CSc2nnc(C3CC3)n2C2CC2)c(=O)[nH]c1=O	/	-13.2%	9.6%	19.6%	/
Fc1ccc(-c2cc(-c3nc(-c4ccc(Cl)cc4)no3)[nH]n2)cc1	/	/	/	19.2%[46.1 µM]	/
CC(=O)c1ccc(OCC(=O)NC(=O)NC2CCCC2)cc1	/	-10.5%	/	/	/
O=[N+]([O-])c1ccc(N=NNc2ccccc2)cc1	184.6*	-5.1%	24.5%	16.6%	63.5*
O=C(Nc1cccc(Br)c1)c1ccn[nH]1	34.6*	-8.4%	8.0%	0.2%	45.4*
O=c1c2oc3ccccc3c2n(Cc2ccccc2F)c(=O)n1Cc1ccco1	/	/	/	10.5%[46.1 µM]	/
O=C(NCCc1ccccc1)c1cnc2ccccn2c1=O	56.6*	-3.8%	?	?	41.0*
CCOc1ccccc1NC(=O)c1cc(S(=O)(=O)NCc2ccco2)ccc1F	35.4*	0.0%	/	/	41.6*
CC1(C(=O)OCc2cc(=O)n3cc(Br)ccc3n2)CC1(Cl)Cl (stereo not given)	77.8*	8.2%	?	3.8%	36.4*
COCCN1C(=O)c2ccc(C(=O)NCc3ccco3)cc2C1=O	-11.5	-9.9%	/	/	0.9
CC(C)(C)c1ccc(Oc2ccc(NC(=O)c3cccs3)cn2)cc1	1.9	5.9%	12.6µM*	?	8.7
FC(F)(F)c1ccc(-c2nnc(-c3cccnc3)o2)cc1	-6.1	5.7%	-0.3%	-0.3%	-2.5
O=[N+]([O-])c1cccc(-c2n[nH]c(=S)n2-c2ccc(Br)cc2)c1	-9.0	38.9%	-1.2%[46.1 µM]	16.8%[46.1 µM]	-3.6
O=C(NCc1ccco1)c1cnn2cccnc12	-6.4	11.8%	-0.4%[46.1 µM]	7.7%[46.1 µM]	-1.8
COc1ccc(N=Nc2ccc(O)c3ncccc23)cc1	5.9	56.3%	/	/	5.0
CCOC(=O)c1c(C=O)c2sc(C)cc2n1C	58.8	12.3%	25.7%[46.1 µM]	3.8%	22.1*
COc1cc(-c2cc(C(=O)NCc3ccco3)c3ccccc3n2)cc(OC)c1OC	27.0	-3.4%	?	-24.1%	23.2*
SMILES	Shiga toxin inh	AMA1 RON2 block	Marburg entry inh	LASV entry inh	Cycloheximide cs
CC(=O)NCCNc1nc2cc(-c3cccc(Cl)c3)sc2c(=O)n1C	/	-6.3%	/	/	/
COc1cccc2cc(C(=O)Nc3ccccc3C)/c(=N/O)oc12	89.3*	6.0%	/	/	27.9*
COC(=O)c1c(-c2cccc3ccccc23)csc1NC(=O)Cc1ccc(OC)c(OC)c1	-6.4	-9.8%	?	11.2µM*	-2.5
CC1=CC2=NC(=O)/C(=C\c3cc(C)n(-c4ccccc4F)c3C)C(=N)N2O1	58.9*	23.6%	6.2%	?	29.1*
C[C@H]1CN([C@@H](C)CO)C(=O)c2cc(NC(=O)C3CCCCC3)ccc2O[C@H]1CN(C)C(=O)Nc1ccc2c(c1)OCO2	/	-7.1%	/	/	/
CN(C)c1ccccc1C(=O)c1ccccc1N(C)C	86.4*	-19.5%	?	-6.1%	28.4*
Cc1ccc(OC2CCN(C(=O)C3CCC(=O)N(C4CC4)C3)CC2)cc1 (stereo not given)	11.3	9.4%	-9.6%	-25.3%	6.7
CCOC(=O)c1c(C)[nH]c(C(=O)N/N=C/c2ccc(Br)cc2)c1C	15.3	22.7%	2.82µM*	?	2.1
CC1CCc2c(sc3nc(CSc4ncn[nH]4)[nH]c(=O)c23)C1 (stereo not given)	12.1	54.5%	?	-9.5%	-0.9
